Reference: PubChem BioAssay (NCATS)
Where “and” joins values, the source holds several entries; their conditions need not be identical. Equal entries are not always repeated. Records with an inconclusive call do not appear. Entries that show only a call come without a potency. Some structures have more than one record in an assay (separate samples or runs), and their calls can disagree. Calls of active or inactive are those of the source. Unless noted, calls come from the whole dose curve; as a rule, active = well fitted curve in the direction sought with a large enough effect; inconclusive = small, poorly fitted or top-dose-only effect, or another doubt; inactive = no such curve, though single readings can be large; an effect the other way counts as inactive or inconclusive.

What was measured:
[1] = High-throughput drug toxicity screening in the BPDCN cell line Cal-1 (AID 1224825; call rule not given here); conditions: Cal-1 BPDCN cell viability, qHTS; at 45.8 µM (top of the series) unless noted
Summary of the method: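 Percent activity derived from CellTiter-Glo luminescence, scaling DMSO to 100% and 9.2 uM final bortezomib to 0%. BPDCN Cal-1 cells (500/well, RPMI plus 10% FBS) incubated with compounds 48 hours at 37C before reading.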

[2] = qHTS assay for measurement of the activity of small molecule inhibitors on Zika virus induced Caspase-3 activity in human iPSC derived neural progenitor cells (hNPCs) (AID 1224857); note: nearly all actives have a fitted effect of over 65% in size; note: potency is the fitted concentration of half-maximal effect
Summary of the method: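 Pretreat hNPCs with compound 1 h; infect ZIKV 2 FFU/cell; 6 h 37 C, 5% CO2; Caspase-Glo 3/7, 30 min RT; luminescence; normalize to no-virus and virus-only wells.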

[3] = qHTS Screen of the MIPE 4.0 Collection Against Ewings Sarcoma (RDES) (AID 1259252); note: nearly all actives have a fitted effect of over 35% in size; note: potency is the fitted concentration of half-maximal effect
Summary of the method: (§1)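 After a 4 h attachment period in RPMI/5% FBS, cells were pin-dosed with test compounds; DMSO served as negative and 9.2 uM bortezomib (final) as positive control. Luminescent CellTiter-Glo signal at 48 h defined viability.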

[4] = qHTS Screen of the MIPE 4.0 Collection Against Ewings Sarcoma (TC71) (AID 1259253); note: nearly all actives have a fitted effect of over 40% in size; note: potency is the fitted concentration of half-maximal effect
Summary of the method: as §1

[5] = qHTS Screen of the MIPE 4.0 Collection Against Ewings Sarcoma (EW8) (AID 1259255); note: nearly all actives have a fitted effect of over 35% in size; note: potency is the fitted concentration of half-maximal effect
Summary of the method: as §1

[6] = qHTS assay to identify small molecule inhibitors of chordoma cells - UCH-2 (AID 1259356); note: potency is the fitted concentration of half-maximal effect
[7] = qHTS Screen of the MIPE 4.0 Collection Against Ewings Sarcoma (TC32) (AID 1259256); note: nearly all actives have a fitted effect of over 45% in size; note: potency is the fitted concentration of half-maximal effect
Summary of the method: as §1

[8] = qHTS assay to identify small molecule inhibitors of chordoma cells - UCH-1 (AID 1259355); note: nearly all actives have a fitted effect of over 55% in size; note: potency is the fitted concentration of half-maximal effect
Summary of the method: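 800 cells/well, overnight attach; compounds pinned at 15 concs, then auranofin/camptothecin/doxorubicin/rubitecan/topotecan combo added; 48hr 37 C, 5% CO2; CellTiter-Glo, 30min RT, luminescence.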

[9] = Identifying Small Molecule Inhibitors of Pancreatic Cancer Stem Cells (A2780, Spheroid) (AID 1259357); conditions: Potency: A2780 spheroid viability;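 note: spheroids pre-formed over 14 days in stem cell medium on hydrogel; compound exposure lasted 48 h before the ATP luminescence read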
Summary of the method: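 Endpoint: ATP-based luminescence, 48 h drug exposure. Bortezomib at 9.2 uM final as full-kill control; DMSO vehicle as negative control; activity normalized between vehicle and cell-free wells.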

Row | SMILES | viability (% of control) [1] | Potency [2] | Potency [3] | Potency [4] | Potency [5] | Potency [6] | Potency [7] | Potency [8] | Potency [9]
1 | Oc1ccc(OCc2ccccc2)cc1 | 18.2% | inactive and 11.8 µM (active) | 2.35 µM (active) | 9.35 µM (active) | 4.18 µM (active) | inactive |  |  | 
2 | CC(C)c1ccc2oc3nc(N)c(C(=O)O)cc3c(=O)c2c1 | 97.4% | 1.66 µM (active) and inactive |  |  |  | inactive | inactive | inactive | 
3 | C[C@@H](c1ncncc1F)[C@](O)(Cn1cncn1)c1ccc(F)cc1F | 55.6% | inactive | inactive |  |  |  | inactive |  | 
4 | O=c1ccc2ccc(O)c(O)c2o1 | 20.8% | inactive |  | 14.8 µM (active) |  |  |  |  | 
5 | O=C(NOCC1CC1)c1ccc(F)c(F)c1Nc1ccc(I)cc1Cl | 7.67% | inactive | 20.9 µM (active) | 20.9 µM (active) |  |  |  |  | 
6 | CCC(C)(Oc1ccc(C2(c3ccc(OC(C)(CC)C(=O)O)cc3)CCCCC2)cc1)C(=O)O (centres undefined) | 136% | inactive | inactive |  | inactive | inactive |  |  | 
7 | O=C(c1ccccc1)c1ccc2n1CCC2C(=O)O (centres undefined) | 15.1% | 18.7 µM (active) | 3.32 µM (active) | 4.18 µM (active) | 6.62 µM (active) | inactive | 3.72 µM (active) | inactive | 
8 | COc1ccccc1N1CCN(CCN(C(=O)C2CCCCC2)c2ccccn2)CC1 | 80.8% | inactive | inactive |  | inactive |  |  |  | 
9 | O=c1oc2cc(O)ccc2s1 | 92.8% | 11.8 µM (active) | 16.6 µM (active) | 18.7 µM (active) | 13.2 µM (active) | inactive | 20.9 µM (active) | inactive | 
10 | CCc1nc(N)nc(N)c1-c1ccc(Cl)cc1 | 37.1% | inactive |  |  |  | inactive | 2.64 µM (active) | inactive | 
11 | CC1(C)CCC(C)(C)c2cc(NC(=O)c3ccc(C(=O)O)cc3)ccc21 | 66% | inactive | 23.5 µM (active) | 18.7 µM (active) |  | inactive |  | inactive | 
12 | COc1cc2c(N3CCN(C(=O)Nc4ccc(OC(C)C)cc4)CC3)ncnc2cc1OCCCN1CCCCC1 | 11.3% | inactive | 26.4 µM (active) |  | 23.5 µM (active) |  |  |  | 
13 | CC(=O)O[C@H]1C(=O)[C@@]2(C)C([C@H](OC(=O)c3ccccc3)[C@]3(O)C[C@H](OC(=O)[C@H](O)[C@@H](NC(=O)c4ccccc4)c4ccccc4)C(C)=C1C3(C)C)[C@]1(OC(C)=O)CO[C@@H]1C[C@@H]2O (some centres undefined) | 12.8% | inactive | inactive |  | inactive |  | inactive |  | 
14 | Cc1ncc([N+](=O)[O-])n1CC(C)O (centres undefined) | 98.4% | inactive |  |  | inactive | inactive |  | inactive | 
15 | CN(c1nccc(=O)[nH]1)C1CCN(c2nc3ccccc3n2Cc2ccc(F)cc2)CC1 | 108% | inactive | 13.2 µM (active) |  |  | inactive |  |  | 
16 | COC(=O)C1=C(C)NC(C)=C(C(=O)OC(C)C)C1c1cccc2nonc12 (centres undefined) | 105% | inactive | 23.5 µM (active) |  |  | inactive |  | inactive | 
17 | CCOC(=O)c1c(C)n(C)c2ccc(O)cc12 | 87.8% | inactive |  |  |  | inactive |  |  | 
18 | CC(C)Oc1ccc2c(=O)c(-c3ccccc3)coc2c1 | 102% | 10.5 µM (active) |  |  | inactive | inactive |  |  | 

Row | SMILES | viability (% of control) [1] | Potency [2] | Potency [3] | Potency [4] | Potency [5] | Potency [6] | Potency [7] | Potency [8] | Potency [9]
19 | N=C(N)c1ccc2cc(OC(=O)c3ccc(N=C(N)N)cc3)ccc2c1 | 102% | inactive | inactive |  | inactive | inactive |  | inactive | 
20 | Cc1nc2n(c(=O)c1CCN1CCC(c3noc4cc(F)ccc34)CC1)CCCC2 | 103% | inactive |  | inactive | inactive | inactive | inactive | inactive | 
21 | CCN(CC)CCOc1ccc(Cc2ccccc2)cc1 | 100% | inactive | 18.7 µM (active) |  |  | inactive |  | inactive | 
22 | COc1cc(Nc2c(C#N)cnc3cc(OCCCN4CCN(C)CC4)c(OC)cc23)c(Cl)cc1Cl | 3.18% | inactive | 3.32 µM (active) |  |  |  |  |  | 
23 | O=C(NCC1CCCCN1)c1cc(OCC(F)(F)F)ccc1OCC(F)(F)F (centres undefined) | 12.9% | inactive |  |  | inactive | inactive |  |  | 
24 | O=C(O)c1cn(-c2ccc(F)cc2)c2cc(N3CCNCC3)c(F)cc2c1=O | 79.5% | inactive |  |  |  | inactive |  |  | 
25 | CC(C)C[C@H](NC(=O)[C@H](Cc1ccccc1)NC(=O)c1cnccn1)B(O)O | 3.36% | inactive | 0.0332 µM (active) | 0.0418 µM (active) | 0.0166 µM (active) |  | 0.0372 µM (active) | 12.6 nM (active) and 6.3 nM (active) | 
26 | CCCS(=O)c1ccc2nc(NC(=O)OC)[nH]c2c1 (centres undefined) | 13.7% | 10 µM (active) and 16.6 µM (active) | 20.9 µM (active) |  | 20.9 µM (active) |  | 23.5 µM (active) |  | 
27 | Cc1cc(=O)oc2cc(O)ccc12 | 104% | inactive |  |  | inactive | inactive | inactive |  | 
28 | Cc1cccc(C#Cc2ccccc2)n1 | 57.2% | inactive and 6.31 µM (active) |  |  | 18.7 µM (active) |  |  |  | inactive
29 | Clc1ccc2c(N3CCN(CCCN4CCN(c5ccnc6cc(Cl)ccc56)CC4)CC3)ccnc2c1 | 112% [at 23.2 µM] | inactive | inactive |  | inactive |  |  |  | 
30 | Cc1cc(=O)c2c(O)c3c(O)cc(=O)c4c3c3c(cc(O)c1c23)C(C)(C)C=4O | 94.6% | inactive |  |  |  | 6.51 µM (active) |  |  | 
31 | O=C(NCCO[N+](=O)[O-])c1cccnc1 | 117% | inactive |  |  | inactive | inactive |  | inactive | 
32 | C=CCc1cc(OC)c(O)c(C(=O)NCCO)c1 | 128% | inactive |  |  | inactive | inactive |  | inactive | 
33 | Oc1ccc2ccccc2c1SSc1c(O)ccc2ccccc12 | 0.636% | 8.91 µM (active) |  |  |  |  | 23.5 µM (active) |  | 
34 | O=C1NC(=O)C(c2ccccc2[N+](=O)[O-])=C1Nc1ccc(O)c(Cl)c1 | 36.6% | 20.9 µM (active) | 20.9 µM (active) |  |  |  |  |  | 
35 | CCCc1cc(=O)[nH]c(=S)[nH]1 | 14.9% | inactive | inactive |  |  | inactive |  | inactive | 
36 | O=c1c(O)c(-c2cc(O)c(O)c(O)c2)oc2cc(O)cc(O)c12 | 111% | inactive | 16.6 µM (active) | inactive |  |  |  |  | 
